The record followed here is PubChem BioAssay.

The nature of experiment [1]: antimalarial activity against Dd2 strain (AID 2302;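 active = growth inhibition above 50% at the single 2 µM test dose, taken to imply half-maximal potency below 2 µM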;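 note: 0% = DMSO untreated growth and 100% = chloroquine plus artemisinin killed control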). The conditions noted are these: P. falciparum Dd2 in RBCs, LDH growth readout, 72 h; at 2 µM; active compounds read high.
The nature of experiment [2]: human hepatoma cell viability loss – ATP luminescence, cytotoxicity control for P. falciparum antimalarial project, primary screen (AID 2303;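 active = inhibition above 50%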;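 note: 0% = DMSO wells and 100% = digitonin-killed cells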). The conditions noted are these: HepG2 viability, 24-48 h, at 10 µM, active compounds read high.
In experiment [3] the target is L-lactate dehydrogenase (Plasmodium falciparum (isolate CDC / Honduras)) (UniProt Q27743). The experiment can be described thus: PfLDH activity inhibition – cell lysate, 3D7 strain, counter-screen for P. falciparum growth inhibition project (AID 2304).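 Note: 0% = vehicle and 100% = reference inhibitor.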 The conditions noted are these: P. falciparum 3D7 crude extract, LDH APAD/NBT absorbance; at 2 µM; active compounds read high. In general terms: Counterscreens check selectivity or assay interference.

The nature of experiment [4]: inhibition of 3D7 malaria parasite growth – strain 3D7 (AID 2306).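 Note: 0% = DMSO wells and 100% = chloroquine plus artemisinin control wells.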 The conditions noted are these: P. falciparum 3D7 erythrocytic growth, LDH absorbance, 72 h; at 2 µM; active compounds read high.
Experiment [5] concerns the target Calcium-dependent protein kinase 1 (Plasmodium falciparum (isolate 3D7)) (UniProt P62344). The experiment can be described thus: PfCDPK1 kinase inhibitors, biochemical, TCAMS library (AID 1159585; cut-off not given, nearly all actives have IC50 up to about 0.98 µM;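 note: inhibitors leave more ATP so luminescence rises with inhibition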). The conditions noted are these: recombinant PfCDPK1, Kinase-Glo ATP depletion luminescence.
Experiment [6] has as its target Plasmodium falciparum protein kinase 6 (PK6, PF3D7_1337100) (UniProt Q8IDW1). The experiment can be described thus: PfPK6 kinase inhibitors, biochemical, TCAMS library (AID 1159586). The conditions noted are these: recombinant PfPK6, Kinase-Glo ATP depletion luminescence. A general note: Kinase-Glo reads ATP consumption through a luciferase reaction.
Experiment [7] concerns the target Protein kinase 7 (PK7), Plasmodium falciparum 3D7 (PF3D7_0213400) (UniProt Q7YTF7). In words: inhibition of Plasmodium PK7 catalytic activity – biochemical, TCAMS antimalarial set, Kinase-Glo luminescence (AID 1159587). The conditions noted are these: recombinant PfPK7, Kinase-Glo ATP depletion luminescence.
Experiment [8] has as its target Calcium-dependent protein kinase 4 (Plasmodium falciparum (isolate 3D7)) (UniProt Q8IBS5). The experiment can be described thus: PfCDPK4 kinase inhibitors, biochemical, TCAMS library (AID 1159588; cut-off not given, nearly all actives have IC50 up to about 0.91 µM). The conditions noted are these: recombinant PfCDPK4, Kinase-Glo ATP depletion luminescence.

Unmarked numbers belong to inactive results. For some of these results: Measured potencies and affinities stand elsewhere. The source made the active and inactive calls. Unless noted, the rule behind the calls is not given here.

Chain of Calcium-dependent protein kinase 4 (Plasmodium falciparum (isolate 3D7)) (Q8IBS5 whole entry, looked up): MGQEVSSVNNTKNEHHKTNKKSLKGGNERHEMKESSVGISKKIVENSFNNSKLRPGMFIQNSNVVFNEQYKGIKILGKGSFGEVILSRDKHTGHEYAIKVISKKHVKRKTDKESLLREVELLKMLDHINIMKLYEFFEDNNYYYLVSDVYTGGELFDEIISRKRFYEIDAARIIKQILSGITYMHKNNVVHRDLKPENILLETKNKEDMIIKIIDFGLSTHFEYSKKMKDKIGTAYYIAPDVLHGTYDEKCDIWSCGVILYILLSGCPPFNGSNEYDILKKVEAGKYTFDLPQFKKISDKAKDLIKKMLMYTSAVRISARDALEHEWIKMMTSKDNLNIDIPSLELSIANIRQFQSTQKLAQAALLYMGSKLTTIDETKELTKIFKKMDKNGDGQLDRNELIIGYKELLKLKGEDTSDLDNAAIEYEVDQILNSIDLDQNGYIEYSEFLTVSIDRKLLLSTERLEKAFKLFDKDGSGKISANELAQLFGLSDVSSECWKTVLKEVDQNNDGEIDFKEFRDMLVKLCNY
Chain of L-lactate dehydrogenase (Plasmodium falciparum (isolate CDC / Honduras)) (Q27743 whole entry, looked up): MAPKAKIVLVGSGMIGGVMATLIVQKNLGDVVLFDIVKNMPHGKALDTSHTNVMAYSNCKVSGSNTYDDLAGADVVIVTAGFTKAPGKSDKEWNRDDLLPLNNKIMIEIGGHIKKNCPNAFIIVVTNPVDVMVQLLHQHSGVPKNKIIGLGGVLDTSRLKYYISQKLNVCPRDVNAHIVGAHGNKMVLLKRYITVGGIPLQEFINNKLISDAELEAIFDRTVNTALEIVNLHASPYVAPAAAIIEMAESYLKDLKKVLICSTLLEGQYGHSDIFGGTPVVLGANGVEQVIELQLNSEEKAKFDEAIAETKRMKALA
Chain of Protein kinase 7 (PK7), Plasmodium falciparum 3D7 (PF3D7_0213400) (Q7YTF7 1-343): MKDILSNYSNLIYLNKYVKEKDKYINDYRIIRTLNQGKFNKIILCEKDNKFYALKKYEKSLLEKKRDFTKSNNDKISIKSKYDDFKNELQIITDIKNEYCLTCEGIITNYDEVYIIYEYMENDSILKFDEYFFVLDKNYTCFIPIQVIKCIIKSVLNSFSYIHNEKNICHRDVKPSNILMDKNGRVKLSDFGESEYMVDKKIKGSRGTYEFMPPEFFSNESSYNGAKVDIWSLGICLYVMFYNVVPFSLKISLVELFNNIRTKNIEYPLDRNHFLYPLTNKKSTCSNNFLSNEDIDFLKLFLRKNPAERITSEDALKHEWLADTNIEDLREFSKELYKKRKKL
Chain of Calcium-dependent protein kinase 1 (Plasmodium falciparum (isolate 3D7)) (P62344 whole entry, looked up): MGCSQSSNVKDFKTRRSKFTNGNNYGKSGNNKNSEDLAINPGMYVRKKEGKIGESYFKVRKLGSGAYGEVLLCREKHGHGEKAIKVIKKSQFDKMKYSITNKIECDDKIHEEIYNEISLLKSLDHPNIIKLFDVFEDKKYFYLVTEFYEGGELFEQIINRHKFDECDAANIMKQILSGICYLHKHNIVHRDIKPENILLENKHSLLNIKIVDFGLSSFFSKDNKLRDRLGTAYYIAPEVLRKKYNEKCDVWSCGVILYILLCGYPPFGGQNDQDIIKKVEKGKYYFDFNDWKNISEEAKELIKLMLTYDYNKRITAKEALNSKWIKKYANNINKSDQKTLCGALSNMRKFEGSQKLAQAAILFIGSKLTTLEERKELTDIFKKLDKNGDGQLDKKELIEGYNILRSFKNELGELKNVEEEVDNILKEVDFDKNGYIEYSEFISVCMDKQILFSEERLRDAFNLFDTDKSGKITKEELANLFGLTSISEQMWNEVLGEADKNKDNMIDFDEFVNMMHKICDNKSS
Chain of Plasmodium falciparum protein kinase 6 (PK6, PF3D7_1337100) (Q8IDW1 1-305): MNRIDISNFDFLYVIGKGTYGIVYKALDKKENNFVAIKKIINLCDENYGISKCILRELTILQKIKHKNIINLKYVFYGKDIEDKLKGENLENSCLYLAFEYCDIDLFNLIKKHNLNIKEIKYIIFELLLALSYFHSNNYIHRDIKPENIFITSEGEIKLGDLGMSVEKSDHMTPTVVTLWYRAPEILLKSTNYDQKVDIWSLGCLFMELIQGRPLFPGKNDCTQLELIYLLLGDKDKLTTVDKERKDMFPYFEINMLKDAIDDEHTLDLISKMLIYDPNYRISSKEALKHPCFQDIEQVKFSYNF

By inhibition is commonly meant the relative decrease from the control value, in per cent. `Cc1nc2c(-n3cc(Cn4ccnc4)c4ccccc43)ncnc2n1-c1ccc(Cl)cc1Cl`: the growth inhibition in experiment [1] is 29%; in experiment [4] it was 89% (active). The inhibition in experiment [2] was 16%; in experiment [3] it was -5%. The result in experiment [5], in experiment [6], in experiment [7] and in experiment [8] was inactive.
With `O=C(C=Cc1ccc(Cl)c(Cl)c1)NCCCCCN1CCC(CCCNS(=O)(=O)c2ccc(Br)cc2)CC1`, the growth inhibition was 25% in experiment [1] and 93% (active) in experiment [4]. The figures for the inhibition in experiment [2] and in experiment [3] were 74% (active) and -5%, respectively. In addition, the outcome in experiment [5], in experiment [6], in experiment [7] and in experiment [8] was inactive.
For `Cc1ccc2[nH]ncc2c1N(CC1CCCCC1)c1ccnc(Nc2ccc(OCC(O)CN3CC=CCC3)cc2)n1` (stereo not given), the growth inhibition in experiment [1] is 79% (active); in experiment [4], 100% (active). Moreover, the inhibition was 29% in experiment [2] and -4% in experiment [3]. Moreover, the result in experiment [5], in experiment [6], in experiment [7] and in experiment [8] was inactive.
Regarding `O=C(NCCCCCN1CCC(c2c[nH]c3ccccc23)CC1)Nc1ccc(Cl)cc1Cl`, the growth inhibition in experiment [1] was 15%; in experiment [4], 99% (active). For the same compound, the inhibition in experiment [2] was 71% (active); in experiment [3], -2%. The outcome in experiment [5], in experiment [6], in experiment [7] and in experiment [8] was inactive.
With `CN(C)Cc1ccc(-c2cccc(NC(=O)c3cccc(Cl)c3)c2)cc1`, the values for the growth inhibition in experiment [1] and in experiment [4] were 12% and 96% (active), respectively. The values for the inhibition in experiment [2] and in experiment [3] were 18% and -6%, respectively. Also, the outcome in experiment [5], in experiment [6], in experiment [7] and in experiment [8] was inactive.
For the compound `COc1cc(C)nc2ccc(NC(=O)c3cc(C(F)(F)F)cc(C(F)(F)F)c3)cc12`, the growth inhibition in experiment [1] is 99% (active); in experiment [4], 101% (active). Further, the inhibition in experiment [2] was 16%; in experiment [3], 0%. Besides, the outcome in experiment [5], in experiment [6], in experiment [7] and in experiment [8] was inactive.
With `Cc1cccc2[nH]c(-c3ccc(-c4cccc(NC(=O)c5cnccc5C(F)(F)F)c4)cc3)nc12`, the growth inhibition in experiment [1] was 13%; in experiment [4], 84% (active). Moreover, the inhibition in experiment [2] was 25%; in experiment [3] it was 0%. The result in experiment [5], in experiment [6], in experiment [7] and in experiment [8] was inactive.
`CCCc1c(C(=O)Nc2ccc3c(c2)CCN(C2CCC2)CC3)cnn1-c1ccc(Cl)cc1`: the values for the growth inhibition in experiment [1] and in experiment [4] were 12% and 92% (active), respectively. Also, the inhibition in experiment [2] is 64% (active); in experiment [3], 2%. In addition, the outcome in experiment [5], in experiment [6], in experiment [7] and in experiment [8] was inactive.
As to `COc1cc2nc(N3CCN(C(=O)c4ccc(N(C(=O)OC(C)(C)C)C(=O)OC(C)(C)C)cc4)CC3)nc(N)c2cc1OC`, the growth inhibition in experiment [1] was 19%; in experiment [4], 96% (active). Further, the values for the inhibition in experiment [2] and in experiment [3] were 12% and 1%, respectively. Also, the outcome in experiment [5], in experiment [6], in experiment [7] and in experiment [8] was inactive.
For the compound `CC(C)C[C@H](NC(=O)c1ccc(OCCN2CCOCC2)cc1)C(=O)N[C@H](/C=N/NC(=O)c1ccccc1)CCc1ccccc1`, the growth inhibition in experiment [1] was 90% (active); in experiment [4], 98% (active). In addition, the inhibition in experiment [2] was 17%; in experiment [3] it was -3%. For the same compound, the outcome in experiment [5], in experiment [6], in experiment [7] and in experiment [8] was inactive.
Take `CS(=O)(=O)CCN(CCS(C)(=O)=O)Cc1ccc(-c2ccc3ncnc(Nc4ccc(OCc5cccc(F)c5)c(Cl)c4)c3c2)o1`: the growth inhibition is 27% in experiment [1] and 90% (active) in experiment [4]. Also, the figures for the inhibition in experiment [2] and in experiment [3] were -2% and -3%, respectively. Also, the result in experiment [5], in experiment [6], in experiment [7] and in experiment [8] was inactive.
As for `CNC(=O)c1cncc(/C=C/c2ccccc2S(N)(=O)=O)c1`, the growth inhibition is 77% (active) in experiment [1] and 100% (active) in experiment [4]. The results for the inhibition in experiment [2] and in experiment [3] were 17% and -1%, respectively. Further, the result in experiment [5], in experiment [6], in experiment [7] and in experiment [8] was inactive.
As to `CC(C)(CNCc1cc(Cl)cc(Cl)c1)c1nc(-c2ccc(Cl)c(O)c2)c(-c2ccnc(N)n2)[nH]1`, the growth inhibition was 2% in experiment [1] and 92% (active) in experiment [4]. Further, the inhibition in experiment [2] is 54% (active); in experiment [3], -1%. For the same compound, the outcome in experiment [5], in experiment [6], in experiment [7] and in experiment [8] was inactive.
Turning to `Cc1ccc2nc(NC#N)[nH]c2c1`, the figures for the growth inhibition in experiment [1] and in experiment [4] were -3% and 96% (active), respectively. Moreover, the inhibition in experiment [2] was 7%; in experiment [3], 2%. The outcome in experiment [5], in experiment [6], in experiment [7] and in experiment [8] was inactive.
With `O=C(NCCc1ccccc1)N(Cc1ccccc1-c1ccc(CNCCc2ccccc2)cc1)C1CCN(Cc2ccccc2)CC1`, the growth inhibition is 91% (active) in experiment [1] and 97% (active) in experiment [4]. Moreover, the inhibition was 99% (active) in experiment [2] and 5% in experiment [3]. The result in experiment [5], in experiment [6], in experiment [7] and in experiment [8] was inactive.
As for `COc1cc2nc(Nc3ccc(Oc4ccccc4)cc3)nc(Nc3ccc(Oc4ccccc4)cc3)c2cc1OC`, the results for the growth inhibition in experiment [1] and in experiment [4] were 45% and 95% (active), respectively. The inhibition in experiment [2] was 5%; in experiment [3], 6%. The result in experiment [5], in experiment [6], in experiment [7] and in experiment [8] was inactive.
With `COc1cccc(C(=O)Nc2ccc(Oc3ccc(Cl)cc3)cc2)c1`, the growth inhibition in experiment [1] was -2%; in experiment [4] it was 92% (active). In addition, the inhibition in experiment [2] is 33%; in experiment [3], -5%. Besides, the outcome in experiment [5], in experiment [6], in experiment [7] and in experiment [8] was inactive.
Consider `O=c1cc(NCCCNCc2cccc(OC(F)(F)C(F)F)c2)[nH]c2ccccc12`, for which the growth inhibition was 7% in experiment [1] and 81% (active) in experiment [4]. Further, the inhibition in experiment [2] is 6%; in experiment [3], -5%. Besides, the outcome in experiment [5], in experiment [6], in experiment [7] and in experiment [8] was inactive.
Regarding `COc1cc2c(cc1OC)CN(CCCCNC(=O)c1ccc(NC(=O)c3cc(Cl)cc(Cl)c3)cc1)CC2`, the values for the growth inhibition in experiment [1] and in experiment [4] were 75% (active) and 99% (active), respectively. The inhibition in experiment [2] is 19%; in experiment [3], -6%. Further, the outcome in experiment [5], in experiment [6], in experiment [7] and in experiment [8] was inactive.
Turning to `COc1ccc(C(C(=O)NC2CCN(C[C@H](O)c3ccnc4ccc(OC)cc34)CC2)N2CCN(c3ccc(Cl)c(Cl)c3)CC2)cc1` (stereo not given in full), the growth inhibition in experiment [1] is 79% (active); in experiment [4], 101% (active). The inhibition was 12% in experiment [2] and 2% in experiment [3]. The result in experiment [5], in experiment [6], in experiment [7] and in experiment [8] was inactive.
